According to PubChem BioAssay AID1159580 (chemical genetic matrix, 2015):
Where “and” joins values, the source holds several entries; their conditions need not be identical. Equal values may be shown once. In all, about 5,500 compounds went through this assay and about 2,000 (36%) were called active. Roughly 18% stayed inconclusive and do not appear here. Cut-off read from the data, not from the text of the source: active = normalized growth mostly below about 0.91 (no sharp cut-off); inconclusive = no clear call, values can overlap the other calls; inactive = mostly above about 0.92. The list shows a part of the results.

Test: chemical genetic growth profiling, strain panel (AID 1159580);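 note: tested at 20 µM; growth read once vehicle control cultures reached saturation at 30 °C; 1 = growth at the plate median or of vehicle wells; lower values mean less growth of the strain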
Settings: S. cerevisiae deletion strains, growth OD

Measured: normalized growth

COc1ccc(C2CC(=O)c3ccc(OC)cc3O2)cc1 (centres undefined)
inactive: locus YAL021C, strain ccr4, stronger effect = lower value 0.953 | locus YAL026C, strain drs2, stronger effect = lower value 0.939 | locus YAL030W, strain snc1, stronger effect = lower value 0.954 | locus YBL061C, strain skt5, stronger effect = lower value 0.948 | locus YBR023C, strain chs3, stronger effect = lower value 0.915 | locus YBR171W, strain sec66, stronger effect = lower value 0.936 | locus YBR229C, strain ROT2, stronger effect = lower value 0.963 | locus YBR231C, strain swc5, stronger effect = lower value 0.921 | locus YBR279W, strain paf1, stronger effect = lower value 0.95 | locus YCL011C, strain gbp2, stronger effect = lower value 0.928 | locus YCL016C, strain dcc1, stronger effect = lower value 0.939 | locus YCL029C, strain bik1, stronger effect = lower value 0.923 | locus YCL061C, strain MRC1, stronger effect = lower value 0.932 | locus YCL069W, strain vba3, stronger effect = lower value 0.961 | locus YCR088W, strain abp1, stronger effect = lower value 0.957 | locus YDL005C, strain med2, stronger effect = lower value 0.96 | locus YDL035C, strain GPR1, stronger effect = lower value 0.872 | locus YDL040C, strain nat1, stronger effect = lower value 0.956 | locus YDL101C, strain DUN1, stronger effect = lower value 0.9 | locus YDL185W, strain tfp1, stronger effect = lower value 0.938 | locus YDR001C, strain nth1, stronger effect = lower value 0.951 | locus YDR069C, strain doa4, stronger effect = lower value 0.953 | locus YDR101C, strain arx1, stronger effect = lower value 0.93 | locus YDR137W, strain rgp1, stronger effect = lower value 0.966 | locus YDR159W, strain sac3, stronger effect = lower value 0.929 | locus YDR297W, strain sur2, stronger effect = lower value 0.948 | locus YDR334W, strain swr1, stronger effect = lower value 0.961 | locus YDR335W, strain msn5, stronger effect = lower value 0.953 | locus YDR388W, stronger effect = lower value 0.955 | locus YEL003W, strain gim4, stronger effect = lower value 0.94 | locus YEL037C, strain rad23, stronger effect = lower value 0.962 | locus YEL061C, strain CIN8 (second series), stronger effect = lower value 0.967 | locus YER015W, strain faa2, stronger effect = lower value 0.96 | locus YER016W, strain bim1, stronger effect = lower value 0.963 | locus YER110C, stronger effect = lower value 0.937 | locus YER111C, strain swi4, stronger effect = lower value 0.959 | locus YER155C, strain BEM2, stronger effect = lower value 0.979 | locus YFR010W, strain ubp6, stronger effect = lower value 0.954 | locus YGL078C, strain dbp3, stronger effect = lower value 0.958 | locus YGL167C, strain pmr1, stronger effect = lower value 0.938 | locus YGL173C, strain kem1, stronger effect = lower value 0.931 | locus YGL227W, strain vid30, stronger effect = lower value 0.959 | locus YHR013C, strain ard1, stronger effect = lower value 0.866 | locus YHR027C, strain rpn1, stronger effect = lower value 0.965 | locus YHR079C, strain IRE1 (second series), stronger effect = lower value 0.97 | locus YHR079C, strain IRE1, stronger effect = lower value 0.878 | locus YHR094C, strain hxt1, stronger effect = lower value 0.956 | locus YHR200W, strain rpn10, stronger effect = lower value 0.929 | locus YIL073C, strain SPO22, stronger effect = lower value 0.772 | locus YIL125W, strain kgd1, stronger effect = lower value 0.94 | locus YJL092W, strain hpr5, stronger effect = lower value 0.957 | locus YJL095W, strain BCK1 (second series), stronger effect = lower value 0.927 | locus YJL115W, strain asf1, stronger effect = lower value 0.954 | locus YJL129C, strain trk1, stronger effect = lower value 0.992 | locus YJL134W, strain LCB3, stronger effect = lower value 0.975 | locus YJL154C, strain vps35, stronger effect = lower value 0.977 | locus YJL168C, strain set2, stronger effect = lower value 0.95 | locus YJL187C, strain SWE1 (second series), stronger effect = lower value 0.868 | locus YJL187C, strain SWE1, stronger effect = lower value 0.948 | locus YJR043C, strain POL32, stronger effect = lower value 0.861
active: locus YBR009C, strain hhf1, stronger effect = lower value 0.854 | locus YBR021W, strain FUR4, stronger effect = lower value 0.805 | locus YDL074C, strain BRE1, stronger effect = lower value 0.689 | locus YDL192W, strain arf1, stronger effect = lower value 0.891 | locus YDR162C, strain NBP2, stronger effect = lower value 0.74 | locus YDR195W, strain ref2 1.19 [resistant] | locus YDR318W, strain mcm21, stronger effect = lower value 0.906 | locus YDR392W, strain spt3, stronger effect = lower value 0.538 | locus YDR502C, strain sam2, stronger effect = lower value 0.882 | locus YEL061C, strain CIN8, stronger effect = lower value 0.905 | locus YER155C, strain BEM2 (second series), stronger effect = lower value 0.683 | locus YER167W, strain BCK2, stronger effect = lower value 0.89 | locus YGL086W, strain mad1, stronger effect = lower value 0.898 | locus YGL240W, strain doc1, stronger effect = lower value 0.786 | locus YGL248W, strain PDE1, stronger effect = lower value 0.843 | locus YGL253W, strain hxk2, stronger effect = lower value 0.891 | locus YGR135W, strain pre9, stronger effect = lower value 0.857 | locus YGR229C, strain SMI1, stronger effect = lower value 0.504 | locus YGR252W, strain gcn5, stronger effect = lower value 0.628 | locus YHR030C, strain SLT2, stronger effect = lower value 0.744 and 0.843 | locus YHR129C, strain ARP1, stronger effect = lower value 0.882 | locus YHR142W, strain chs7, stronger effect = lower value 0.842 | locus YIL066C, strain RNR3, stronger effect = lower value 0.793 | locus YIR030C, strain dcg1, stronger effect = lower value 0.92 | locus YJL095W, strain BCK1, stronger effect = lower value 0.523 and 0.838 | locus YJL164C, strain tpk1, stronger effect = lower value 0.898 | locus YJL166W, strain qcr8, stronger effect = lower value 0.859 | locus YJR066W, strain TOR1, stronger effect = lower value 0.805 | locus YKL009W, strain mrt4, stronger effect = lower value 0.862
